Screens deposited in PubChem by National Center for Advancing Translational Sciences (NCATS).
Rows were chosen to be rich in hits. Some 18% of all compounds tested hit in one or more screens of this group.
TDP1 cell noCPT: qHTS for Inhibitors of human tyrosyl-DNA phosphodiesterase 1 (TDP1): qHTS in cells in absence of CPT. DT40 Tdp1-/- hTDP1 cells, no CPT, ATP luminescence, 48 h. Potency, µM (titrated, usually from 46.2 µM), without a hit: at the highest dose activity change, negative = growth inhibition, actives largely listed as inhibitors. 15% of 420,000 active; further: potency means the concentration at half of the fitted maximal effect; nearly all actives have a fitted effect of over 55% in size
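Seeded 400 DT40-hTDP1 cells/well (vehicle DMSO, no 20 nM CPT); pinned compounds; ≥48 hr at 37 °C; CellTiter-Glo luminescence as viability measure.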
VP16 counter: counter-screen for ROR gamma inhibitors: Gal4-VP16 reporter; Drosophila S2 Gal4-VP16 UAS-luciferase, luminescence, 20 h; Potency, µM (series often up to 53.6 µM), for the others: at the highest dose activity, negative = inhibition, usual class: inhibitors; 3.5% of 310,000 active;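 further: Gal4-VP16 expression switched on by copper sulfate through the metallothionein promoter; potency means the concentration at half of the fitted maximal effect; nearly all actives have a fitted effect of over 50% in size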
IL-1B inflam inh: inhibitors of inflammasome signaling (IL-1 beta secretion); AID 743279; activity change, % at 57.5 µM; 4.7% of 360,000 active; THP-1 LPS/ATP IL-1B secretion, AlphaLISA, 16 h; hits give low values; in the data active means activity change below about -50%; inconclusive means mostly about -30% to -49%
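THP-1 cells pretreated 1 hr with compounds (up to 57.5 uM final), then stimulated with LPS (250 ng/mL final) plus ATP (1.25 mM final); secreted IL-1B measured by AlphaLISA after 16 hr, decreased signal indicating inhibition.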
RORg inh: inhibitors of mouse ROR gamma transcriptional activity | P51450 | Drosophila S2 Gal4-RORgamma UAS-luciferase reporter, 20 h | Potency, µM (series often up to 53.6 µM), for the others: at the top dose activity change, negative = inhibition, hits mostly inhibitors | 5.4% of 310,000 active | AID 2551; further: potency means the concentration at half of the fitted maximal effect; nearly all actives have a fitted effect of over 60% in size
Target sequence (P51450 whole entry, looked up, the tested form may be a part): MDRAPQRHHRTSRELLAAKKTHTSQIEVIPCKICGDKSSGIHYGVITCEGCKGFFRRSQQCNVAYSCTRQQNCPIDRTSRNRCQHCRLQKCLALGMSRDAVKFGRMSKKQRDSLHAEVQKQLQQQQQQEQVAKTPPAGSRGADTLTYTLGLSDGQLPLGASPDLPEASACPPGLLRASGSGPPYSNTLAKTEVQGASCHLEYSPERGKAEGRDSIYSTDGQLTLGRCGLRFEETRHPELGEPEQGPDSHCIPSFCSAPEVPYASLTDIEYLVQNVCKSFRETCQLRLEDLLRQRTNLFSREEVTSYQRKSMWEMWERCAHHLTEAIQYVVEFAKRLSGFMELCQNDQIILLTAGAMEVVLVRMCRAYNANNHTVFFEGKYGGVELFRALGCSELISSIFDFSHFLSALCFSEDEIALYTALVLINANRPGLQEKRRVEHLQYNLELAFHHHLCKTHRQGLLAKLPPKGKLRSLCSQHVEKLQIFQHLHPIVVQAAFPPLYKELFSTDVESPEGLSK
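ROR gamma transcriptional activity was tracked as Gal4-UAS luciferase output in stably transfected Drosophila Schneider cells, with compound added 1 hr before 700 uM copper sulfate induction and a 20 hr ambient-temperature incubation.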
DT40 TDP1 CPT: DT40-hTDP1 cell growth loss with CPT; chicken DT40 Tdp1-/-;hTDP1 cells + 20 nM CPT, ATP luminescence, 48 h; Potency, µM (doses to about 46.2 µM), for inactives: at the highest dose activity change, negative = growth inhibition, hits mostly inhibitors; 12% of 420,000 active; further: potency means the concentration at half of the fitted maximal effect; nearly all actives have a fitted effect of over 55% in size
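Cell growth measured by CellTiter-Glo luminescence after a minimum 48 h, 37 C compound exposure with 20 nM CPT in Tdp1-knockout DT40 cells stably expressing hTDP1, seeded 400/well; qHTS titration format.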
LDHA block: inhibitors of human lactate dehydrogenase A; P00338; purified LDHA, NADH/diaphorase-resazurin fluorescence; hits give low values; activity change, % (values are at about 110 or 230 µM); 0.15% of 480,000 active; AID 1347041; in the data active means activity change below about -30%; inconclusive means mostly about -25% to -30%;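 further: plate controls were DMSO wells for no effect and wells without enzyme for full effect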
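Human LDH5 at 2 nM final in Tris HCl pH 7.4 with 0.06 mM NADH and 0.2 mM pyruvate, reacted 5 minutes at room temperature. Remaining NADH coupled via diaphorase/resazurin; resorufin fluorescence read at 0 and 20 minutes, normalized to enzyme-free and DMSO wells.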
Active calls of the source: *; ? = inconclusive; . = not tested or not shown. Unless noted, the call rests on the fitted dose curve; in most records, active means well fitted curve in the direction sought with a large enough effect; inconclusive means small, poorly fitted or top-dose-only effect, or another doubt; inactive means no such curve, though single readings can be large; an effect the other way counts as inactive or inconclusive. Unless noted, on the % scale 0 is the no-effect control and ±100 the full control effect.

SMILES | TDP1 cell noCPT | VP16 counter | IL-1B inflam inh | RORg inh | DT40 TDP1 CPT | LDHA block
COc1ccc2c(C)cc(SCC(=O)N(C)Cc3ccccc3)nc2c1 | . | . | . | . | . | -0.3
Cc1ccc(N/N=C/c2ccc(C#N)cc2)cc1 | . | . | . | . | . | 5.0
C[C@]12CCC(=O)C=C1[C@@H]1C[C@@H]1[C@H]1[C@@H]3[C@@H]4C[C@@H]4[C@@]4(CCC(=O)O4)[C@@]3(C)CC[C@@H]12 | 7.5µM* | . | . | . | 8.41µM* | .
CSCCC(NC(=O)c1ccc(Cl)cc1Cl)C(=O)Nc1ccc(C)cc1 (stereo unspecified) | . | . | . | . | . | 2.3
O=C(c1cc2cc(Cl)ccc2oc1=O)N1CCN(c2ccccc2)CC1 | . | . | . | . | . | 0.0
Cc1ccc(S(=O)(=O)c2nnn3c2nc(N2CCC(C)CC2)c2cc(Cl)ccc23)cc1C | 20.6µM* | . | . | . | ? | -13.0
COc1ccc(-n2c(C)c(C)c3c2ncn2nc(-c4ccccn4)nc32)cc1 | . | . | . | . | . | 0.6
C#CCOc1ccccc1/C=N/NC(=O)c1ccccc1OCc1ccccc1 | 20.6µM* | -7.1% | -4.8 | -17.8% | ? | -2.3
CCN1C(=NCCc2c[nH]c3ccccc23)N[C@@H](c2ccccc2)[C@H](C(=O)OC)[C@H]1C | 18.4µM* | 0.4% | 13.9 | -13.3% | 9.2µM* | -8.3
Cc1cccc(C(=O)N2CCN(c3ccc([N+](=O)[O-])c(NCc4ccco4)c3)CC2)c1 | 20.6µM* | 0.8% | -7.6 | ? | ? | -5.8
CC(C)CC(=O)N1c2nc(C(C)C)nn2C2(CCCCC2)[C@@H]2CCCC[C@@H]21 | ? | . | . | . | 3.7% | 0.0
COC(=O)c1c(-n2c(C)cc(C=O)c2C)sc2c1CCCC2 | 22.4µM* | 0.1% | -63.2* | 18.4% | ? | -7.2
S=C(Nc1ccc(Cl)cc1)NN1CCOCC1 | -4.3% | ? | 11.8 | 11.2µM* | 4.2% | -7.0
N=C(N)SCc1nc2ccccn2c1Br | ? | 3.3% | -98.3* | -4.9% | ? | -6.5
Nc1nc(-c2ccc(Oc3ccccc3)cc2)cs1 | ? | -8.9% | -2.0 | 22.9% | 4.1% | 1.7
CCc1nnc(NC(=O)CCS(=O)(=O)Cc2ccccc2)s1 | ? | 6.4% | -5.6 | 13.9% | 14.6µM* | -2.0
COC(=O)c1ccccc1NC(=O)CN1N=C(c2ccccc2)c2cc(Cl)ccc2S1(=O)=O | . | . | . | . | . | -1.0
CN1CCN(CCOC2Cc3ccccc3Sc3ccc(Cl)cc32)CC1 (stereo unspecified) | 20.6µM* | -16.6% | -71.0* | 18.7% | ? | -0.2
COc1ccccc1-c1nn(CCC(=O)Nc2ccc(C)cc2)c2nc(C)cc(C)c12 | 13µM* | . | . | . | ? | 8.0
CC(=O)Nc1cc(-c2ccc(S(C)(=O)=O)cc2)cn2c(-c3ccc(F)c(Cl)c3)cnc12 | 16.4µM* | . | ? | . | 18.4µM* | -5.5
CCC(C)(C)C1CCC(NC(=O)c2ccc(S(=O)(=O)N3CCOCC3)cc2)CC1 (stereo unspecified) | 23.1µM* | . | -1.8 | . | 14.6µM* | -5.4
NC(=O)c1cccc(OCc2ccccc2)c1 | . | . | . | . | . | -8.0
COc1ccc(Cn2c(=O)[nH]c3cc(C(=O)NC4CCN(Cc5ccccc5)CC4)ccc32)cc1 | ? | -1.9% | ? | 36.5% | ? | -7.1
CCCCN(C)C(=O)c1sc(=O)n(Cc2ccc(Cl)c(Cl)c2)c1C | 20.6µM* | . | 0.0 | . | ? | 1.0
Cc1ccc(-c2nn(C)c(=O)c3ccccc23)cc1S(N)(=O)=O | . | . | . | . | . | 8.1
SMILES | TDP1 cell noCPT | VP16 counter | IL-1B inflam inh | RORg inh | DT40 TDP1 CPT | LDHA block
S=C(NCc1ccccc1)Nc1ccc(Oc2ccccc2)cc1 | ? | 14.1µM* | -0.6 | 12.6µM* | -14.6% | -12.3
COc1cccc(NC(=O)N(C2CCCCC2)C(C)c2cccs2)c1 (stereo unspecified) | 12.6µM* | 0.3% | 1.5 | 17.8% | 10µM* | 7.6
O=C(c1ccc(F)cc1)N1CCN(c2ccc([N+](=O)[O-])c(N3CCCCC3)c2)CC1 | 23.1µM* | -1.6% | -23.3 | 31.7% | ? | 2.1
CCCCN(CCCNC(=O)c1ccc(Sc2ccc(Cl)cc2)c(NC(C)=O)c1)c1ccccc1 | -101.8% | . | . | . | ? | 0.0
COc1cccc(CN(C(=O)c2oc3c(C)c(C)ccc3c2C)C2CCS(=O)(=O)C2)c1 (stereo unspecified) | . | . | . | . | . | 1.3
COc1cccc(-n2c(C)nc3c(cnn3-c3ccc(Cl)cc3)c2=O)c1 | 7.31µM* | ? | -19.6 | 24.7% | 8.2µM* | -4.7
O=C(CCn1cnc2ccccc2c1=O)Nc1nc(-c2ccc(Br)cc2)cs1 | 16.4µM* | -5.9% | -9.4 | 38.5% | ? | -2.6
COc1ccc(C2CC(=O)NC3=C2C(=O)CC(C)(C)C3)cc1 (stereo unspecified) | . | . | . | . | . | 2.2
CC1(C)CC(=O)C(C2(O)C(=O)Nc3ccccc32)CO1 (stereo unspecified) | -11.1% | -7.2% | 5.7 | -3.2% | 18.6% | -2.5
CC(Sc1n[nH]c(-c2ccccc2)n1)c1nc(C(C)(C)C)no1 (stereo unspecified) | . | . | . | . | . | 1.8
Cc1cc(SCC(=O)Nc2ccc(F)c(F)c2)nc2ccccc12 | . | . | . | . | . | 7.6
Cc1cc(N2CCCC2)nc2ccc(NC(=S)NCCCN3CCC(C)CC3)cc12 | ? | -10.5% | -140.3* | -11.9% | ? | -0.8
NC(=O)Nc1cccc([N+](=O)[O-])c1 | . | . | . | . | . | 1.3
Cc1ccc(C2c3[nH]c4ccccc4c3CCN2C(=O)Nc2ccc(C)c(C)c2)cc1 (stereo unspecified) | ? | . | . | . | ? | -6.5
CCc1nc2ccc(C(=O)NCCc3ccc(OC)c(OC)c3)cc2nc1CC | 23.1µM* | 1.8% | -25.8 | 3.1% | 16.4µM* | -0.6
COCCn1c(=S)[nH]c2cc(C(=O)NC3CCCC(C)C3C)ccc2c1=O (stereo unspecified) | ? | . | 2.0 | . | -23.7% | -0.7
Cc1nc(NC(=O)c2csc3ccccc23)sc1C(=O)N(C)C | . | . | . | . | . | -8.7
CCn1c(C)nc2cc(C(=O)OC(C(F)(F)C(F)F)C(F)(F)C(F)F)ccc21 | 18.4µM* | 7.08µM* | 1.9 | 7.08µM* | ? | 5.7
Cc1ccc(Cn2c(SCC(=O)Nc3cc(C)on3)nc3ccccc3c2=O)cc1 | ? | ? | 22.3 | -29.6% | ? | -2.3
